# Screening data from PubChem.
# The list is not random: actives were taken first. Their share in the collection is about 21%.
# Pf growth 96h = P. falciparum growth inhibition at 96 hours; hit rate 6.9% among 320,000; P. falciparum luciferase reporter growth, 96 h; Potency, µM (titrated, usually from 28.7 µM), without a hit: top-dose activity change, negative = inhibition, most hits filed as inhibitors; also: potency is read from the fitted curve at half-maximal effect; % is scaled to controls: 0 for no effect and ±100 for the full control effect
#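 96 h incubation, 37 C, 5% CO2, of luciferase-reporter P. falciparum-infected RBCs (2% hematocrit, 0.05% parasitemia final) with test compounds; endpoint luminescence.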
# Pf growth 48h = P. falciparum growth inhibition at 48 hours (one generation); hit rate 5.9% among 310,000; P. falciparum luciferase growth in erythrocytes, 48 h; Potency, µM (highest dose often 28.7 µM), for inactives: at the highest dose activity change, negative = inhibition, usual class: inhibitors; also: potency is read from the fitted curve at half-maximal effect; % is scaled to controls: 0 for no effect and ±100 for the full control effect
#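 Compounds are pin-transferred into medium, infected erythrocytes (2% hematocrit, 0.1% parasitemia final) are added, and plates sit one parasite generation at 37 C in 5% CO2. Detection reagent is then added and luminescence measured.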
# HCV inh = HCV inhibition; Potency, µM (highest dose often 41.8 µM), inactives show top-dose activity change, negative = inhibition, usual class: inhibitors; hit rate 3.4% among 340,000; AID 651820; Huh7.5.1 HCVcc-Cre infection, luciferase reporter, 44 h; also: potency is read from the fitted curve at half-maximal effect; % is scaled to controls: 0 for no effect and ±100 for the full control effect
#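 Cells (1,000/well) were plated 4 h before compound, then infected with HCVcc-Cre virus (~0.5 moi). After 44 h further culture, infection was read as luciferase luminescence following a 15 min substrate incubation at room temperature.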
# HCMV antiviral = human cytomegalovirus inhibition | HFF cells, HCMV-luciferase reporter, 72 h; stronger effect = lower value | hit rate 4.5% among 410,000 | activity change, negative = inhibition, % at 57.5 µM | AID 1259415; in the data active = activity change below about -60%; inconclusive = no clear call, values can overlap the other calls; inactive = above about -39%; also: % is scaled to controls: 0 for no effect and ±100 for the full control effect
#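 Human foreskin fibroblasts infected with luciferase-reporter HCMV at MOI 1 PFU/cell, compounds at two doses. Luciferase measured 72 h post infection; normalized to buffer-only basal and Salinomycin (10uM) controls.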
# Cycloheximide cs = counter-screen hit for Shiga toxin inhibitors, cycloheximide. cell reporter, cycloheximide protein synthesis inhibition counterscreen. max response, %. hit rate 12% among 300,000. AID 2314; in the data active = max response mostly above about 13%, no sharp cut-off; inactive = mostly below about 14%; also: read at 38.3 µM for the half of the compounds with a filed dose; 0% is about no effect
# Shiga toxin inh = blocks Shiga toxin action in Vero cells. Vero cells, Shiga toxin protein synthesis inhibition reporter. inhibition, % at 38.7 µM. hit rate 9.2% among 290,000; in the data active = inhibition mostly above about 28%, no sharp cut-off; inactive = mostly below about 43%; also: 0% is about no effect
# Starred values were filed as active, the others as inactive; ? = inconclusive; . = no result given; ! = not active in a repeat; [ ] = remark or other dose. Unless noted, calls follow the shape of the dose curve; as a rule, active = well fitted inhibition curve with a large enough effect; inconclusive = small, poorly fitted or top-dose-only effect, or another doubt; inactive = no such curve, though single readings can be large or run the other way.
SMILES,Pf growth 96h,Pf growth 48h,HCV inh,HCMV antiviral,Cycloheximide cs,Shiga toxin inh
COc1ccc(C(CNC(=O)c2cccc(NS(=O)(=O)c3ccc(C)c(F)c3)c2)N2CCOCC2)cc1 (stereo unspecified),64%,-15%,-2%,19,.,.
CCCOc1ccc(CCC(=O)N/N=C/c2ccncc2)cc1,-21%,-28%,-6%,0,5,-10
COc1ccc2nc(NC(=O)CSc3nc(C)cc(C)n3)sc2c1,-14%,.,-25%,21,-4,-14
COc1ccccc1N1CCN(C2CCCN(Cc3c(F)cccc3F)C2)CC1 (stereo unspecified),-62%,16%,-11%,89,-3,-1
CNc1nc(SCc2ccc(C)cc2)nc2c1CCCC2,13µM*,7.4µM*,?,-32,37*,55*
CC(C)[C@@H](COc1ccccc1)N1CCN(Cc2ccccc2)CCC1=O,6.6µM*,?,-6%,6,3,-1
O=C(CSc1nnc(CNc2ccc(F)cc2)n1CC1CCCO1)N1CCOCC1 (stereo unspecified),1%,6%,14%,-98*,-1,-2
CC1CN(C)C(C)C/C1=N/Oc1ccccc1[N+](=O)[O-] (stereo unspecified),95%,31%,?,-23,1,6
Cc1ccc(C(=O)NC(=S)Nc2ccc3c(c2)OCCO3)c(C)c1,?,49%,-9%,10,33*,71*
COc1ccc(Cl)cc1N(C(=O)c1ccco1)C(C(=O)NC1CCCC1)c1ccco1 (stereo unspecified),14%,?,8%,-6,2,18
COc1ccc(Cl)cc1NC(=O)Cn1c(=O)n2nc(-c3ccccc3)nc2c2ccccc21,.,.,.,-13,.,.
Cc1ccccc1OCCCSc1nc2ccccc2[nH]1,10µM*,7%,?,-70*,19*,27*
COc1ccc(-c2cc(-c3ccccc3)nc(-c3ccc4c(c3)NC(=O)CO4)c2)cc1,.,?,0%,22,9,25
Cc1ccccc1C(=O)Nc1ccc2nc(SCC(=O)N3CCc4ccccc43)sc2c1,.,.,.,-7,.,.
O=C(NCC1CCCN(Cc2cccc(OCCO)c2)C1)c1ccc(F)cc1 (stereo unspecified),?,0%,-8%,-21,-1,32
O=C(Cn1cnc2c(NCc3ccccc3)ncnc21)NCCc1cc2ccccc2[nH]1,.,.,5%,11,.,.
COc1ccc(C(=O)NC(C)c2ccccc2)cc1Br (stereo unspecified),47%,-1%,-11%,?,3,11
COc1ccc(N(CC(=O)Nc2ccccc2C(N)=O)S(=O)(=O)c2ccc(C)c([N+](=O)[O-])c2)cc1,0%,?,-5%,0,23*,45
Cc1cc(/C=C(\C#N)C(=O)NCc2cccs2)c(C)n1-c1ccccc1F,111%,25%,?,97,52*,80*
Cc1nc2ccccn2c1C(=O)/C=C/c1ccc(F)cc1,?,27%,-5%,79,54*,95*
CN(C)S(=O)(=O)c1ccc(NCC2COc3ccccc3O2)c([N+](=O)[O-])c1 (stereo unspecified),13µM*,-9%,-15%,39,27*,49
Cc1nn2c(=O)cc(COC(=O)c3ccccc3NC(=O)C(C)C)nc2s1,.,.,.,100,.,.
CCc1ccc(NC(=O)c2cnn(-c3ccccc3)c2C)cc1,236%,232%,?,69,63*,59*
Cc1ccc(-c2nc(=S)c3c(n2Cc2ccco2)CC(C)(C)OC3)cc1,8.3µM*,?,-1%,.,7,18
Nc1n[nH]c(N)c1N=Nc1cccc(C(F)(F)F)c1,15%,2%[0.00184 µM],-17%,19,15,22
SMILES,Pf growth 96h,Pf growth 48h,HCV inh,HCMV antiviral,Cycloheximide cs,Shiga toxin inh
N#CC(C#N)=C(N)CSc1cccc[n+]1[O-],12µM*,5.2µM*,0%,?,-3,15
CSc1ccc([C@H]2CN3CCC[C@H]3c3ccccc32)cc1,.,.,.,.,-1,-11
COC(=O)c1ccc2c(=O)n(Cc3ccco3)c(SCC(=O)Nc3cc(C)on3)nc2c1,-6%,4.7µM*,-23%,-95*,-3,-5
O=C(/C=C/c1ccc(-c2ccccc2[N+](=O)[O-])o1)c1ccco1,9%,-2%,-20%,104,37*,113*
CCOC(=O)C1(CCOc2ccccc2)CCN(Cc2ccc(O)c(OC)c2)CC1,-24%,12µM*,-18%,-15,-4,-28
C[C@]12CC[C@H](O)CC1=C[C@H](O)C1C2CC[C@@]2(C)C1CC[C@@]2(O)C#Cc1ccc(CN)cc1 (stereo partly specified),.,.,-9%,24,.,.
CC(=O)Nc1ccc(NC(=O)CCc2c(C)nc3c(c(C)nn3-c3ccc(C)cc3)c2C)cc1,.,.,.,28,.,.
COc1ccc(C2=NOC(C(=O)Nc3cccnc3)C2)cc1OC (stereo unspecified),?,?,28%,105,6,2
CC1=C(C(=O)OC(C)C)C(C)NC(=O)N1 (stereo unspecified),9.3µM*,0%,15%,-19,2,1
CC(=O)C(Cc1ccc(Cl)nc1)Cc1ccc(Cl)nc1,?,-1%,1%,-7,2,3
CCN1CCN(c2ccc(NC(=O)c3ccc4c(c3)[nH]c(=O)n4Cc3ccc(F)cc3)cc2)CC1,13µM*,7.4µM*,7.1µM*,?,-3,10
CCOC(=O)c1cn(CC(=O)Nc2ccc(OC)cc2OC)nn1,-22%,11%,9%,-22,-4,-14
Cc1ccc(Cl)cc1NC(=O)C1CCCN(S(=O)(=O)c2cccc3cccnc23)C1 (stereo unspecified),.,.,.,-8,.,.
COc1ccc(S(=O)(=O)CCC(=O)N2CCN(c3ccc(C(C)=O)cc3)CC2)cc1,8.3µM*,-11%,-21%,31,15*,56*
Clc1ccc(C=Cc2ccccn2)c(Cl)c1,.,.,4%,60,.,.
COc1cccc(/C(C)=N/N=C(\C)c2cccc(OC)c2)c1,1%,160%,?,7,34*,39*
Cc1onc(-c2c(Cl)cccc2Cl)c1C(=O)ONC(=O)c1cc(C(F)(F)F)cc(C(F)(F)F)c1,0%,45%,-8%,-99*,-3,-8
CCOc1ccc(NC(=O)CSc2nc3nc4c(cc3c(=O)n2CC)COC(C)(C)C4)cc1,?,?,3.2µM*,-27,-3,25
Cc1nc2sc(C(=O)Nc3ccc(F)cc3)c(N)c2c(-c2ccc(Br)cc2)c1C(=O)Nc1ccc(Cl)cc1,.,.,.,28,.,.
Cc1ccc(Sc2c(C)nn(-c3ccccc3)c2OC(=O)C(C)(C)C)cc1,.,.,.,9,.,.
Cc1ccc(S(=O)(=O)Nc2c(C)n(C)n(-c3ccccc3)c2=O)cc1C(=O)NCc1ccco1,.,.,32µM*,-27,.,.
COc1cc(/C=C2\SC(=O)N(Cc3ccc(Cl)cc3)C2=O)cc([N+](=O)[O-])c1O,-23%,?,-17%,-23,-8,-6
COc1ccc([C@H]2/C=C\CN(S(=O)(=O)c3ccc4ccccc4c3)[C@@H](C)C(=O)N2Cc2ccc(F)cc2)cc1,.,.,?,5,.,.
Cc1cc(=O)oc2cc(OC(C)C(=O)N3CCCc4ccccc43)ccc12 (stereo unspecified),.,-3%,-13%,19,24*,60
